The values that follow come from PubChem BioAssay (NCI).

Test systems include HCT-15 colon; HT29 colon; SNB-75 CNS; SNB-19 CNS; U251 CNS; PC-3 prostate; SK-MEL-5 melanoma; UACC-62 melanoma; LOX IMVI melanoma; SK-MEL-28 melanoma.
Assay in all cases: NCI-60 one-dose screen, 48 h (100 = growth as untreated, 0 = no growth, -100 = all killed)
Conditions in all cases: 10 µM unless noted

Compounds without any hit were thinned out: in the full panel of roughly 83,000, 20% have a hit.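 Note: values are percent growth. 100 is the growth of untreated cells, values between 100 and 0 indicate rising inhibition; between -100 and 0 indicates cell death.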 A number with no mark means an inactive call. Active and inactive are the calls of the source. How the source made its calls: active means growth percent below 10; inactive means the rest.

On to `O=C1OC(c2ccccc2)=N/C1=C\c1ccc([N+](=O)[O-])cc1`, for which the growth in the assay on HCT-15 colon is 104%; in the assay on HT29 colon it was 98.8%; in the assay on SNB-75 CNS, 84.8%; in the assay on SNB-19 CNS it was 107%; in the assay with U251 CNS, 102%; in the assay with PC-3 prostate it was 94.4%. The growth in the assay on SK-MEL-5 melanoma is 99.2%; in the assay on UACC-62 melanoma, 95.5%; in the assay on LOX IMVI melanoma, 96.9%; in the assay on SK-MEL-28 melanoma, 102%.
Turning to `CCOC(=O)/C=C\C(=O)NC(N)=O`, the growth with HCT-15 colon was 99.9%; with HT29 colon it was 104%; in the assay on SNB-75 CNS it was 99.3%; in the assay on SNB-19 CNS, 106%; in the assay on U251 CNS, 94%; in the assay with PC-3 prostate it was 83.5%. Besides, the growth in the assay on SK-MEL-5 melanoma was 105%; in the assay on UACC-62 melanoma it was 99.3%; in the assay with LOX IMVI melanoma, 91.8%; in the assay with SK-MEL-28 melanoma it was 118%.
Take `CC(Cc1nnc(SCC(=O)Nc2ccc(I)cc2)n1N)c1ccccc1` (stereo not given): the growth with HCT-15 colon is 103%; with HT29 colon, 111%; in the assay with SNB-75 CNS it was 260%; with SNB-19 CNS, 96.6%; with U251 CNS, 92.7%; in the assay on PC-3 prostate it was 90.2%. Also, the growth is 94.3% with SK-MEL-5 melanoma, 66.8% in the assay with UACC-62 melanoma, 83.7% with LOX IMVI melanoma and 133% with SK-MEL-28 melanoma.
`NS(=O)(=O)c1ccc(CN2C(=O)c3cccc4cccc(c34)C2=O)cc1`: the growth in the assay with HCT-15 colon was 88.5%; with HT29 colon it was 102%; in the assay with SNB-75 CNS it was 83.9%; with SNB-19 CNS, 100%; with U251 CNS, 99%; with PC-3 prostate, 93.3%. Moreover, the growth was 96.8% in the assay on SK-MEL-5 melanoma, 97.1% with UACC-62 melanoma, 96.2% in the assay on LOX IMVI melanoma and 113% in the assay with SK-MEL-28 melanoma.
As to `CCN(CC)CCCNc1nc(C)cc(Nc2ccc3nc(C)cc(N)c3c2)n1`, the growth with HCT-15 colon is 105%; in the assay with HT29 colon, 92.5%; with SNB-75 CNS, 90.9%; with SNB-19 CNS it was 108%; in the assay on U251 CNS it was 100%; with PC-3 prostate, 76%. The growth in the assay on SK-MEL-5 melanoma was 112%; with UACC-62 melanoma it was 117%; in the assay on LOX IMVI melanoma, 95.6%; in the assay on SK-MEL-28 melanoma, 111%.
Regarding `CN(C)c1ccc(/C=C\N=Nc2ccc(Br)cc2)cc1`, the growth in the assay with HCT-15 colon is 36.2%; in the assay with HT29 colon it was 52.9%; in the assay on SNB-75 CNS it was 82%; in the assay on SNB-19 CNS, 96.2%; in the assay with U251 CNS it was 68.4%; with PC-3 prostate it was 52.3%. Further, the growth in the assay on SK-MEL-5 melanoma is 76.5%; in the assay on UACC-62 melanoma, 17.2%; in the assay on LOX IMVI melanoma, 13.2%; in the assay with SK-MEL-28 melanoma, 83.9%.
Turning to `CC/C(=C(\c1ccc(O)cc1)c1ccc(OCCN(C)CCN(C)C(=O)CCC(=O)c2c(C)[nH]c(/C=C3\N=C(c4ccc[nH]4)C=C3OC)c2C)cc1)c1ccccc1`, the growth in the assay on HCT-15 colon is 34.3%; with HT29 colon, 15.5%; with SNB-75 CNS, 92.4%; with SNB-19 CNS, 108%; in the assay on U251 CNS, 63.2%; with PC-3 prostate it was 61.4%. Moreover, the growth in the assay with SK-MEL-5 melanoma is 78.2%; in the assay on UACC-62 melanoma it was 14.2%; in the assay with LOX IMVI melanoma, 33.6%; with SK-MEL-28 melanoma, 61.7%.
For `CCSc1nnc(Nc2ccc(C(C)C)cc2)s1`, the growth in the assay on HCT-15 colon was 48%; in the assay on HT29 colon, 28.9%; in the assay with SNB-75 CNS it was 102%; in the assay on SNB-19 CNS, 98.4%; with U251 CNS it was 66%; with PC-3 prostate it was 109%. The growth in the assay with SK-MEL-5 melanoma was 78.9%; with UACC-62 melanoma, 78.1%; in the assay on LOX IMVI melanoma, 82.5%; in the assay on SK-MEL-28 melanoma, 110%.
As for `CCCS(=O)(=O)c1nc(NC2CC2)cc(-c2ccc3c(ccn3C3CC(C)(C)NC(C)(C)C3)c2)n1`, the growth with HCT-15 colon is -71.4% (active); with HT29 colon, -48% (active); with SNB-75 CNS, -16.2% (active); in the assay on SNB-19 CNS, 38.9%; in the assay with U251 CNS, -65.5% (active); in the assay with PC-3 prostate it was 17.4%. The growth with SK-MEL-5 melanoma was 16.2%; in the assay on UACC-62 melanoma it was -83.1% (active); with LOX IMVI melanoma it was -91.5% (active); in the assay with SK-MEL-28 melanoma, -59.2% (active).
Consider `O=C1CCCCN1CCCCC#Cc1ccccc1C#Cc1ccc([N+](=O)[O-])cc1`, for which the growth in the assay with HCT-15 colon is 17.4%; in the assay on HT29 colon, 28.4%; with SNB-75 CNS, 66.1%; in the assay on SNB-19 CNS, 70.2%; in the assay on U251 CNS, 28%; in the assay with PC-3 prostate, 31.9%. Moreover, the growth is 3.34% (active) in the assay on SK-MEL-5 melanoma, 25.8% in the assay with UACC-62 melanoma, 6.11% (active) in the assay with LOX IMVI melanoma and 46.1% with SK-MEL-28 melanoma.
For `COc1ccc(OC)c(-c2ccc(-c3ccccc3N)c3[nH]c4ccccc4c23)c1`, the growth in the assay on HCT-15 colon is 88.3%; in the assay with HT29 colon, 63.4%; in the assay with SNB-75 CNS it was 89.7%; in the assay on SNB-19 CNS it was 89.1%; in the assay with U251 CNS it was 77.9%; in the assay with PC-3 prostate it was 59%. Besides, the growth in the assay with SK-MEL-5 melanoma was 79.4%; in the assay with UACC-62 melanoma it was 64.4%; with LOX IMVI melanoma, 84%; with SK-MEL-28 melanoma, 107%.
Consider `CCN(Cc1ccccc1)c1ccc(SC#N)cc1`, for which the growth with HCT-15 colon is 64.8%; with HT29 colon, 70.5%; with SNB-75 CNS, 83.1%; in the assay on SNB-19 CNS, 90.7%; in the assay with U251 CNS, 81.5%; in the assay with PC-3 prostate, 30.5%. Further, the growth in the assay with SK-MEL-5 melanoma is 93.8%; with UACC-62 melanoma it was 90.4%; in the assay on LOX IMVI melanoma, 49.2%; in the assay on SK-MEL-28 melanoma, 86.7%.
In the case of `O=C(c1c[nH]c2ccccc12)C(Sc1nc2ccccc2c(=O)[nH]1)c1ccccc1` (stereo not given), the growth with HCT-15 colon was 104%; in the assay on HT29 colon it was 71.3%; with SNB-75 CNS, 90.6%; in the assay with SNB-19 CNS it was 102%; with U251 CNS, 101%; with PC-3 prostate, 94.1%. Further, the growth is 99.8% in the assay on SK-MEL-5 melanoma, 102% in the assay on UACC-62 melanoma, 95.3% in the assay on LOX IMVI melanoma and 117% in the assay on SK-MEL-28 melanoma.
As for `COc1ccc2c(c1)NC(=O)CN2c1nc(C)nc2ccccc12`, the growth was 9.21% (active) in the assay with HCT-15 colon; 3.4% (active) in the assay with HT29 colon; 41.8% in the assay with SNB-75 CNS; 34.4% in the assay on SNB-19 CNS; 16.2% in the assay on U251 CNS; 15.1% in the assay on PC-3 prostate. Also, the growth was -34.8% (active) in the assay on SK-MEL-5 melanoma, 35.7% with UACC-62 melanoma, 22% in the assay with LOX IMVI melanoma and 59% in the assay with SK-MEL-28 melanoma.
With `O=S(=O)(NCCNc1cc(-c2cn(-c3ccccc3)nc2-c2ccccc2)ccn1)c1ccc(F)cc1`, the growth with HCT-15 colon was 74.2%; in the assay on HT29 colon, 88.3%; in the assay on SNB-75 CNS, 77.4%; in the assay with SNB-19 CNS, 92.5%; in the assay with U251 CNS it was 72.7%; in the assay with PC-3 prostate it was 47.6%. Further, the growth was 68.9% in the assay with SK-MEL-5 melanoma, 89.4% with UACC-62 melanoma, 78.5% in the assay on LOX IMVI melanoma and 104% with SK-MEL-28 melanoma.
Regarding `CCc1cccc(C)c1NC(=O)c1sc2nc3c(cc2c1N)C(=O)CCC3`, the growth with HCT-15 colon is 32.8%; with HT29 colon, 6.1% (active); in the assay with SNB-75 CNS, -2.83% (active); in the assay on SNB-19 CNS it was 67.9%; in the assay with U251 CNS, 2.81% (active); with PC-3 prostate, 23.3%. The growth with SK-MEL-5 melanoma is 17%; in the assay with UACC-62 melanoma, 46.5%; in the assay with LOX IMVI melanoma it was 37.9%; with SK-MEL-28 melanoma it was 42.9%.
Turning to `COc1cc2nc(N3CCC[C@@H](NC4=CC(=O)c5ccccc5C4=O)C3)nc(N)c2cc1OC`, the growth with HCT-15 colon was -67.2% (active); in the assay on HT29 colon it was -59.8% (active); in the assay with SNB-75 CNS, -92.3% (active); in the assay on SNB-19 CNS, -49.7% (active); in the assay on U251 CNS, -89.3% (active); with PC-3 prostate, 23%. Moreover, the growth in the assay on SK-MEL-5 melanoma is 94%; with UACC-62 melanoma, 87.8%; in the assay on LOX IMVI melanoma it was -65.3% (active); with SK-MEL-28 melanoma it was 109%.
For the compound `COc1ccc(C2CC(c3cccs3)=NN2c2ccc(S(=O)(=O)NC(=O)NCc3cccc(OC)c3)cc2)cc1` (stereo not given), the growth in the assay on HCT-15 colon was 102%; with HT29 colon, 120%; in the assay on SNB-75 CNS, 99.9%; with SNB-19 CNS, 103%; in the assay with U251 CNS, 98.1%; with PC-3 prostate, 96.3%. The growth in the assay on SK-MEL-5 melanoma is 50%; in the assay on UACC-62 melanoma, 31%; in the assay on LOX IMVI melanoma, 96.8%; in the assay on SK-MEL-28 melanoma it was 48.3%.
For `Cc1nc(Nc2cccnc2)sc1C(=O)/C=C/c1ccc(Cl)cc1`, the growth was 15% in the assay on HCT-15 colon; 6.4% (active) in the assay on HT29 colon; -1.63% (active) with SNB-75 CNS; 14.2% in the assay with SNB-19 CNS; 3.86% (active) in the assay with U251 CNS; 29.4% in the assay with PC-3 prostate. Besides, the growth is 73.1% in the assay with SK-MEL-5 melanoma, 36.1% with UACC-62 melanoma, 0.346% (active) in the assay with LOX IMVI melanoma and 77.8% in the assay on SK-MEL-28 melanoma.
Regarding `CC(=O)Nc1ccc(S(=O)(=O)N2C(=O)CCC2C(=O)Nc2ccccc2)cc1` (stereo not given), the growth with HCT-15 colon was 45.8%; in the assay on HT29 colon it was 34%; in the assay on SNB-75 CNS it was 28.9%; in the assay with SNB-19 CNS it was 45%; with U251 CNS, 29.4%; in the assay on PC-3 prostate it was 26.7%. The growth in the assay with SK-MEL-5 melanoma is 20.2%; in the assay on UACC-62 melanoma, 11%; with LOX IMVI melanoma, 29.9%; in the assay with SK-MEL-28 melanoma, 48.6%.
Turning to `COc1cc(C(=O)N2CCN(C(=O)c3ccco3)CC2)c(N)cc1OCc1ccccc1`, the growth was 101% in the assay on HCT-15 colon; 107% with HT29 colon; 96.8% in the assay with SNB-75 CNS; 103% with SNB-19 CNS; 99.1% in the assay on U251 CNS; 98.5% in the assay on PC-3 prostate. Besides, the growth was 94.9% in the assay with SK-MEL-5 melanoma, 93.8% in the assay with UACC-62 melanoma, 92.4% in the assay on LOX IMVI melanoma and 114% in the assay with SK-MEL-28 melanoma.
For `O=C(O)C(Cc1ccccc1)N1C(=O)/C(=C/C(Cl)=C/c2ccc([N+](=O)[O-])cc2)SC1=S` (stereo not given), the growth with HCT-15 colon was 41.2%; in the assay on HT29 colon, 30.8%; with SNB-75 CNS it was 43%; with SNB-19 CNS, 32.2%; in the assay on U251 CNS, 8.38% (active); in the assay with PC-3 prostate, 31.2%. Besides, the growth in the assay on SK-MEL-5 melanoma is 2.03% (active); with UACC-62 melanoma, -56.4% (active); with LOX IMVI melanoma, -74.2% (active); in the assay on SK-MEL-28 melanoma, 3.14% (active).
